Experimental findings from PubChem BioAssay (NCATS) are described below.

Values without a mark were called inactive. Records with an inconclusive call do not appear. The source made the active and inactive calls. Unless noted, calls come from the whole dose curve; as a rule, active = well fitted curve in either direction with a large enough effect (not every such curve was filed as active); inconclusive = small, poorly fitted or top-dose-only effect, or another doubt; inactive = flat fitted curve, though single readings scatter.

The target in test [1] is Lysosomal acid glucosylceramidase (Homo sapiens) (UniProt P04062). Nature of the test: Glucocerebrosidase-p2 (AID 348; in the data active = potency below about 10 µM; note: potency is the fitted concentration of half-maximal effect). As to conditions: purified GBA, blue fluorogenic substrate, 40 min. The method in brief: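 Normal human glucocerebrosidase (0.2 nM) with blue fluorogenic substrate (80 uM final) in citrate/phosphate pH 5.9 with 10mM sodium taurocholate, 0.01% tween-20; 40 min RT, NaOH/glycine stop; fluorescence Ex 365/Em 440; AC50 from a titration from 0.6 nM upwards.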
Sequence of Lysosomal acid glucosylceramidase (Homo sapiens) (P04062 whole entry, looked up): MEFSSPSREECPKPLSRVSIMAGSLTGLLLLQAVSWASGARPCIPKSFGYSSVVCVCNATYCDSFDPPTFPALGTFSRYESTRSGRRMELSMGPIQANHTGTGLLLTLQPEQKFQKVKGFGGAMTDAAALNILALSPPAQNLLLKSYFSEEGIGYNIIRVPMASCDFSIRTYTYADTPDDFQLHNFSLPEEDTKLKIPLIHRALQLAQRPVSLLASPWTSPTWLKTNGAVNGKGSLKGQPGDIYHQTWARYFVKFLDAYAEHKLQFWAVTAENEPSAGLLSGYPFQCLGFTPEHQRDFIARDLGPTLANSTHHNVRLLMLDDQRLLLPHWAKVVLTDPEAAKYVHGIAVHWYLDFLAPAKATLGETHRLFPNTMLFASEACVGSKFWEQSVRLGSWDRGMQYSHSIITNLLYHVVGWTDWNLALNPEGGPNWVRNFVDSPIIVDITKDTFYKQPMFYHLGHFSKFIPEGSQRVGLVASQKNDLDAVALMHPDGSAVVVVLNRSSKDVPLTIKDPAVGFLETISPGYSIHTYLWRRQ

The target in test [2] is Cytochrome P450 1A2 (Homo sapiens) (UniProt P05177). In words: p450-cyp1a2 (AID 410; calls by dose curve; note: potency is the fitted concentration of half-maximal effect;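 for activity change, negative = inhibition: -100% = full effect of reference inhibitor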). To be noted: recombinant CYP1A2, luciferin-ME demethylation, luminescence; series mostly up to 11.4 µM. The method in brief: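 Read-out is luminescence from luciferin produced by CYP1A2 demethylation of Luciferin-ME (100uM, at Km). Detection reagent stopped the 60 min NADPH-dependent reaction; signals were normalized to 57 uM furafylline.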
Sequence of Cytochrome P450 1A2 (Homo sapiens) (P05177 whole entry, looked up): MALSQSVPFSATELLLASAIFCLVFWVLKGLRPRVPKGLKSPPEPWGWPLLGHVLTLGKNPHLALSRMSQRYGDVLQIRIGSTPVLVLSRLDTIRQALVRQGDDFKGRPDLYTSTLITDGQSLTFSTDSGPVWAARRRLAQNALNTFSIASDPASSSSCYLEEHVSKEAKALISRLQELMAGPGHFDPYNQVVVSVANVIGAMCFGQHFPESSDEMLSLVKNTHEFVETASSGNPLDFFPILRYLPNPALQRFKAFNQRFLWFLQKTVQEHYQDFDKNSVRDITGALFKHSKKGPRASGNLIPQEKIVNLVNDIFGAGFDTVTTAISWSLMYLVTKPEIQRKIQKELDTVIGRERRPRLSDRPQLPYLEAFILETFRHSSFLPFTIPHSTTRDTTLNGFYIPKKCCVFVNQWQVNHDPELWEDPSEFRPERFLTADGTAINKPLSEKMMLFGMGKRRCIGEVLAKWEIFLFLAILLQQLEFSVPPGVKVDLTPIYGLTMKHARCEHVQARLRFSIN

The target in test [3] is Glucocorticoid receptor (Homo sapiens) (UniProt P04150). In words: GR-GFP Redistribution (AID 450;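 active = compounds whose dose series gives a full or clear partial fitted curve of increased nuclear translocation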; note: potency is the fitted concentration of half-maximal effect). To be noted: U2OS GR-GFP nuclear translocation, laser cytometry, 2 h.
Sequence of Glucocorticoid receptor (Homo sapiens) (P04150 whole entry, looked up, the tested form may be a part): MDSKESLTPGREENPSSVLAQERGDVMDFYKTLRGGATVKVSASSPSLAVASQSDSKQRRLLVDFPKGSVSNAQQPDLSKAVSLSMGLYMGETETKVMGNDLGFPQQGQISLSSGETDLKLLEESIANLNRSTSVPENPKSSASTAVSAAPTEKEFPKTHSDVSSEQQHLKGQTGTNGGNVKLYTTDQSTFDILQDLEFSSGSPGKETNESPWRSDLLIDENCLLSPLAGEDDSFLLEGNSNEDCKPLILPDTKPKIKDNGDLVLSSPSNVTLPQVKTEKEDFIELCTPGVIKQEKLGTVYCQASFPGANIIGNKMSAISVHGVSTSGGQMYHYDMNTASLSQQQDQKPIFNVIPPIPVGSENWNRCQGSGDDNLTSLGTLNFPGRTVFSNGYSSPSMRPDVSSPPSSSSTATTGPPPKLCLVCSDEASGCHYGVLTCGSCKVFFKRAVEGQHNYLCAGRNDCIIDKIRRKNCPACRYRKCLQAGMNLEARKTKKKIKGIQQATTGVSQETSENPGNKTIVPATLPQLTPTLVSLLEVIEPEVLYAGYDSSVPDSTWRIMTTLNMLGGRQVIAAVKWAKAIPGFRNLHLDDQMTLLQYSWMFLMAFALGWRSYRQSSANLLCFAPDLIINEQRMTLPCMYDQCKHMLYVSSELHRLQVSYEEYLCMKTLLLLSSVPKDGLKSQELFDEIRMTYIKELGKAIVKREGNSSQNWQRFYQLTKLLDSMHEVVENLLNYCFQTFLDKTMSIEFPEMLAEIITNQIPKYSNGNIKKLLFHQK
In test [4] the target is Mitogen-activated protein kinase 10 (Mus musculus) (UniProt Q61831). Nature of the test: JNK3 AlphaScreen Assay (AID 530).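 Note: kinase came from lysate of stimulated human HepG2 cells; signal reports phosphorylation of biotinylated GST-cJun 1-79 at Ser73 with 10 µM ATP; % is set by controls: 0 for no effect and ±100 for the full control effect.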 As to conditions: JNK3 lysate, c-Jun phosphorylation; series mostly up to 57.1 µM. The method in brief:
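Kinase buffer: 20 mM Tris-HCl pH 7.6, 10 mM MgCl2, 1 mM DTT, 0.1 mM Na3VO4, 0.01% Tween-20; ATP 10 uM. Substrate biotin-GST-cJun(1-79), enzyme from activated HepG2 lysates. Detection by Ser73 phospho-antibody AlphaScreen.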

The target in test [5] is 3',5'-cyclic-AMP phosphodiesterase 4B (Homo sapiens) (UniProt Q07343). In words: qHTS Assay for Inhibitors of PDE-IV (AID 607; active = well fitted activation curve with a large enough effect in the main read-out, with a control signal flat, not every such curve was filed as active; note: % of control where 0% means no effect). To be noted: HEK293 ACTOne CNG channel cells, membrane potential fluorescence; series mostly up to 22.9 µM. The method in brief: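 The readout is membrane depolarisation from a cAMP-sensing CNG channel, detected with a potential dye at ex 535/em 590. Cells were HEK293-derived (endogenous PDE-IV) at 1000 cells/well, titrated up to 22.9 uM final.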
Sequence of 3',5'-cyclic-AMP phosphodiesterase 4B (Homo sapiens) (Q07343 whole entry, looked up): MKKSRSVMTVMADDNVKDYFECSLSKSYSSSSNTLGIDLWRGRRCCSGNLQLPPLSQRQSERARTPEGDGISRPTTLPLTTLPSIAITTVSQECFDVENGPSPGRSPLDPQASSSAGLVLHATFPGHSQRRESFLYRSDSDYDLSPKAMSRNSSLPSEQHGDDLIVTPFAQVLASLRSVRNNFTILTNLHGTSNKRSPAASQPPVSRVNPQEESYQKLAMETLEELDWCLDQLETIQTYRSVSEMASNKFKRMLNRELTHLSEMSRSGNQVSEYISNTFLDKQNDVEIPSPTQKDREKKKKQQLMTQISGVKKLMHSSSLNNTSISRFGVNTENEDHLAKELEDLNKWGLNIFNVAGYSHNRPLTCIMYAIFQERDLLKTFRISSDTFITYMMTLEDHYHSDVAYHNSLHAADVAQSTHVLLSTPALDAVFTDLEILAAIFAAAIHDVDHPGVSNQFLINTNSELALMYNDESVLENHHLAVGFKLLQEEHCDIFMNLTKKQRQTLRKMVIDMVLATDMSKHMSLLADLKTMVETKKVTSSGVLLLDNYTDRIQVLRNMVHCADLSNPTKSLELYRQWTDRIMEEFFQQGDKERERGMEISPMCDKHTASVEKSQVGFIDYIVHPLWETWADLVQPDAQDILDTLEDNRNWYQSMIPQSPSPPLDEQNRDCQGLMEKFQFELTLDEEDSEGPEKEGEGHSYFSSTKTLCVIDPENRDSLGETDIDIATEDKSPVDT

The nature of test [6]: AP1 Signaling Pathway (AID 357).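 Note: ME-180 reporter cells stimulated with EGF at its EC50 level; % is set by controls: 0 for no effect and ±100 for the full control effect.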 As to conditions: ME-180 AP-1-bla reporter, EGF-induced, beta-lactamase ratio, 5 h; at 7.69 µM (top of the series) unless noted. The essentials:
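In this screen, ME-180 cells in Opti-MEM with 0.5% dialyzed FBS received EC50 EGF and compound titrations for 5 h. AP-1 reporter beta-lactamase was detected via CCF4 ratio, giving AC50 for positive and negative modulators.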

The nature of test [7]: Stat Signaling Pathway (AID 446).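 Note: ME-180 cervical cancer cells given 40 pM IL-6 alongside compound; SIE-controlled beta-lactamase reporter measured as 460/530 nm FRET emission ratio; % is set by controls: 0 for no effect and ±100 for the full control effect.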 As to conditions: ME-180 (cervical carcinoma) SIE beta-lactamase reporter, IL-6 stimulated, 5 h; at 7.69 µM (top of the series) unless noted. The essentials:
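Emission at 460 and 530 nm (excitation 405 nm) reports SIE-controlled beta-lactamase in ME-180 cells. Cells received compound with 40 pM IL-6 for 5 hrs at 37 C; data scaled between 300 pM IL-6 and 125 nM JAK-inhibitor controls.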

For test [8], the target named is Glucocorticoid receptor (Homo sapiens) (UniProt P04150). In words: GR-EFC Redistribution (AID 451; calls by dose curve; note: potency is the fitted concentration of half-maximal effect). As to conditions: CHO-K1 GR-EFC translocation, beta-gal luminescence, 2 h. The essentials:
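Translocation of GR-ED fusion to nuclear EA restores b-gal, read by luminescence after 1 h room-temperature detection. Engineered CHO-K1 biosensor cells, 1,000/well, exposed 2 h at 37 C to titrations up to 46 uM final.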

Test [9] is described as follows: NFAT Signaling Pathway (AID 444).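 Note: carbachol stimulus at about its EC50 of 1 µM final; % is set by controls: 0 for no effect and ±100 for the full control effect.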 As to conditions: Jurkat NFAT-bla M1, carbachol, beta-lactamase ratio, 5 h; at 7.69 µM (top of the series) unless noted. The method in brief:
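Read-out: CCF4 FRET ratio (460 nm/530 nm) after 1 h RT dye loading, used for %activity and AC50 from titration series. Cells: Jurkat NFAT-β-lactamase/M1 line, treated with compound plus 1 uM carbachol for 5 h, 37 °C.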

The target of test [10] is Cytochrome P450 2D6 (Homo sapiens) (UniProt P10635). Nature of the test: qHTS Assay for Inhibitors and Substrates of Cytochrome P450 2D6 (AID 891; active = well fitted inhibition curve with a large enough effect; note: potency is the fitted concentration of half-maximal effect; nearly all actives have a fitted effect of over 60% in size). As to conditions: recombinant CYP2D6, luciferin-ME EGE luminescence; series mostly up to 11.4 µM. The essentials: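 Luminescent read-out of luciferin formed by 5 nM human CYP2D6 demethylating 30 uM Luciferin-ME EGE (Km level) over 60 min at room temperature after NADPH regeneration addition. Data normalized to full inhibition by 1.43 uM quinidine.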
Sequence of Cytochrome P450 2D6 (Homo sapiens) (P10635 whole entry, looked up): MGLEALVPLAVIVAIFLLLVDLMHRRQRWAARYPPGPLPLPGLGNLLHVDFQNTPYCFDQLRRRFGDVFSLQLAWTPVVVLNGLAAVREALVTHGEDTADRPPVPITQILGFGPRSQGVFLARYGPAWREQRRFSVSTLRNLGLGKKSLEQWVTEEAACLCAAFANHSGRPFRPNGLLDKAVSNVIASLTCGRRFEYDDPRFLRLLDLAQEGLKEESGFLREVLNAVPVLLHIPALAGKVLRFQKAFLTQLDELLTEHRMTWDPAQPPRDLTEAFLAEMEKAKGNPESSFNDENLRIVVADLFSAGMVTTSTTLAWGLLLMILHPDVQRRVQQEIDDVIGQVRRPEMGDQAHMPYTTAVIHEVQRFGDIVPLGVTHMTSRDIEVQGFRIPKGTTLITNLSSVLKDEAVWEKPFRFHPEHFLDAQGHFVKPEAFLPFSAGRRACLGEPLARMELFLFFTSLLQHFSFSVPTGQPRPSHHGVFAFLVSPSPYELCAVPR

For `O=C(c1ccccc1)[C@H]1[C@H](c2ccccc2[N+](=O)[O-])N1C1CCCCC1` (stereo partly specified), the Potency was more than 11.4 µM in test [1], 0.631 µM (active) in test [2] and more than 46 µM in [3]. Also, the activity change, negative = inhibition in test [4] is -6.49% [at 11.4 µM]. Moreover, the outcome in test [5] was inactive.

As for `NNc1nncn1N`, the Potency in test [1] was more than 11.4 µM; in [3], more than 46 µM; in test [8] it was more than 9.22 µM. Moreover, the activity change, negative = inhibition in test [6] was 17.5%; in test [4], 3.94% [at 11.4 µM]. The activity, negative = inhibition in test [7] was 18.4%. The outcome in test [5] was inactive.

Regarding `C[C@@H]1O[C@@H](O[C@H]2C[C@@H](O)[C@@]3(CO)[C@H]4[C@H](O)C[C@]5(C)[C@@H](C6=CC(=O)OC6)CC[C@]5(O)[C@H]4CC[C@@]3(O)C2)[C@@H](O)[C@H](O)[C@H]1O`, the Potency in test [1] was more than 11.4 µM. Moreover, the activity change, negative = inhibition is -104% (active) in [9] and -1.14% [at 11.4 µM] in test [4]. Also, the activity, negative = inhibition in test [7] was -4.36%. In test [5], the result was inactive.

For `O=C(O)C(Oc1nc(=S)[nH]c(=S)[nH]1)(c1ccc(Cl)cc1)c1ccc(Cl)cc1`, the results for the Potency in test [1] and in test [3] were more than 11.4 µM and more than 46 µM, respectively. In addition, the activity change, negative = inhibition is 17% in [6], 0.65% in [9] and 5.45% [at 11.4 µM] in [4]. The activity, negative = inhibition in test [7] is 3.94%. The call in [5] was inactive.

Take `CC(=O)O[C@H]1CC[C@H]2[C@@H]3CCC4=C[C@@H](C5SCCS5)[C@H](OC(C)=O)C[C@]4(C)[C@H]3CC[C@@]12C`: the Potency in [1] was more than 11.4 µM; in test [3] it was more than 46 µM; in test [8] it was more than 9.22 µM. In addition, the activity change, negative = inhibition in test [6] was -2.54%; in test [4], 5.72% [at 11.4 µM]. Besides, the activity, negative = inhibition in [7] was 0.282%. For the same compound, the outcome in test [5] was inactive.

Regarding `COc1ccc(C[C@@H]2NC[C@H](O)[C@@H]2OC(C)=O)cc1`, the activity change, negative = inhibition in test [6] is -118% [at 17.2 µM] (active); in test [9], -130% [at 17.2 µM] (active). In addition, the Potency entry in [2] and in test [4] was “inactive” throughout. Further, the activity, negative = inhibition in test [7] is -101% [at 17.2 µM] (active). Further, the Potency in test [3] and in test [8] was more than 20.6 µM throughout. The result in [5] was inactive.

Consider `COc1ccc(C[C@@H](N)c2ccc(OC)cc2)cc1`, for which the Potency is more than 11.4 µM in test [1], more than 46 µM in [3], more than 9.22 µM in test [8] and 0.631 µM (active) in test [10]. For the same compound, the activity change, negative = inhibition was -1.85% in [6] and 3.37% [at 11.4 µM] in test [4]. Moreover, the activity, negative = inhibition in test [7] is -0.344%. Also, the outcome in test [5] was inactive.

On to `O=C(N1CCOCC1)C1(c2ccccc2)CCNCC1`, for which the results for the Potency in test [1], in test [3] and in test [8] were more than 11.4 µM, more than 46 µM and more than 9.22 µM, respectively. For the same compound, the activity change, negative = inhibition in test [6] is -2.66%; in [4] it was 3.92% [at 11.4 µM]. In addition, the activity, negative = inhibition in test [7] was 8.97%. Also, in test [5], the compound was classed as inactive.

As to `CCNCCC1(CC)C(=O)NC(=O)NC1=O`, the Potency is more than 11.4 µM in test [1] and more than 46 µM in test [3]. For the same compound, the activity change, negative = inhibition in [6] is 0.916%; in test [9], 11.4%; in [4], 3.87% [at 11.4 µM]. For the same compound, the activity, negative = inhibition in test [7] is 2.13%. Besides, the compound was called inactive in [5].
